Hits are enriched below; roughly 13% of the tested compounds scored in any of these assays.
HCMV inh – inhibitors of human cytomegalovirus. HFF cells, HCMV-luciferase reporter, 72 h; active compounds read low. activity change, negative = inhibition, % at 57.5 µM. 410,000 tested, 4.5% active; in the data active = activity change below about -60%; inconclusive = no clear call, values can overlap the other calls; inactive = above about -39%
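Cell-based, HFFs, 1000 cells/well, 16 h 37C; cpds in DMSO + HCMV-luc, MOI 1 PFU/cell; 72 h 37C; OneGlo luminescence after 5 min RT; norm. to buffer vs Salinomycin 10uM.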
Pf growth 96h – P. falciparum growth inhibition at 96 hours; P. falciparum luciferase reporter growth, 96 h; Potency, µM (doses to about 28.7 µM), without a hit: at the highest dose activity change, negative = inhibition, most hits filed as inhibitors; 320,000 tested, 6.9% active; AID 504834; also: potency is read from the fitted curve at half-maximal effect
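Erythrocytes infected with luciferase-expressing P. falciparum were dispensed at 2% hematocrit and 0.05% parasitemia (final), then incubated with compounds 96 hours at 37 C in 5% CO2. Luminescence after detection reagent addition reported growth.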
HCV inh – HCV inhibition; 340,000 tested, 3.4% active; Potency, µM (series often up to 41.8 µM), for inactives: at the highest dose activity change, negative = inhibition, actives largely listed as inhibitors; AID 651820; Huh7.5.1 HCVcc-Cre infection, luciferase reporter, 44 h; also: potency is read from the fitted curve at half-maximal effect
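Luciferase read-out (15 sec integration) after a 15 min room-temperature substrate step quantifies HCVcc-Cre infection. Cells, 1,000 per well, had compound added 4 h post-plating, then virus at ~0.5 moi, and were cultured 44 h.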
Pf growth 48h – inhibits P. falciparum growth in the first generation, 48 h; P. falciparum luciferase growth in erythrocytes, 48 h; Potency, µM (highest dose often 28.7 µM), for the others: top-dose activity change, negative = inhibition, hits mostly inhibitors; 310,000 tested, 5.9% active; AID 504832; also: potency is read from the fitted curve at half-maximal effect
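First compound was added to culture medium, then infected red cells at 0.1% parasitemia and 2% hematocrit (final). After incubation at 37 C under 5% CO2, luciferase detection reagent was dispensed and light output recorded.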
* = called active by the depositor. Unless noted, calls follow the shape of the dose curve; as a rule, active = well fitted inhibition curve with a large enough effect; inconclusive = small, poorly fitted or top-dose-only effect, or another doubt; inactive = no such curve, though single readings can be large or run the other way. % is scaled to controls: 0 for no effect and ±100 for the full control effect.

CCOC(=O)Cc1csc(NC(=O)CCCCCN2C(=O)c3cccc4cccc(c34)C2=O)n1 was read as HCMV inh -27 and HCV inh -20%.
COc1ccc(Nc2nn3c(=O)c4cc5c(cc4nc3s2)OCO5)c(OC)c1 was read as HCMV inh 22.
Screening CC(=O)N1CCOc2ccc(S(=O)(=O)N3CC(C)CC(C)C3)cc21 (stereo unspecified) returned HCMV inh -5, Pf growth 96h 9.3µM*, HCV inh inconclusive and Pf growth 48h -21%.
`COC(=O)c1c(C)oc2ccc(N(C(=O)c3ccncc3)S(=O)(=O)c3ccc(C)cc3C)cc12` gave HCMV inh -92*, Pf growth 96h 2%, HCV inh 1.6µM* and Pf growth 48h 0%.
COc1cc(/C=N/NC(=O)c2ccc3ccccc3c2)ccc1Oc1ccc([N+](=O)[O-])cn1 was read as HCMV inh inconclusive, Pf growth 96h -13%, HCV inh 3.5µM* and Pf growth 48h -19%.
`C=Cc1ccc(Cn2c(C)c(C(=O)NCc3ccc(C#N)cc3)sc2=O)cc1` gave HCMV inh -60*.
For O=C(NC1CCCc2c1cnn2-c1cc(F)cc(F)c1)c1cc[n+]([O-])cc1 (stereo unspecified) the results were HCMV inh 16, Pf growth 96h -12%, HCV inh 4% and Pf growth 48h inconclusive.
For COc1cc(CNC(C)(C)CO)cc(Br)c1OCc1ccc(Cl)cc1 the results were HCMV inh inconclusive, Pf growth 96h inconclusive, HCV inh 5µM* and Pf growth 48h 13µM*.
`Cc1cccc(C)c1-n1ncc(C(=O)Nc2ccc3c(c2)OCCO3)c1C1CCN(C(=O)OC(C)(C)C)CC1` gave HCMV inh -30.
O=C(CC1C(=O)N(c2ccc(F)cc2)C(=O)N1Cc1cccnc1)Nc1ccc(F)cc1 (stereo unspecified) was read as HCMV inh -8.
`COc1ccc(CNC(=O)Cc2c(C)c3cc4c(C)coc4c(C)c3oc2=O)cc1` gave HCMV inh 35.
`c1ccc2c[n+](CCCCCCCCCC[n+]3ccc4ccccc4c3)ccc2c1` gave HCMV inh -81*.
Screening CCOc1ccccc1N(C)S(=O)(=O)c1ccc2c(c1)N(C(C)=O)CCO2 returned HCMV inh -34, Pf growth 96h 1.9µM*, HCV inh 5% and Pf growth 48h -2%.
CC(=O)c1c(C)n(C2CCCCC2)c2ccc(O)cc12 was read as HCMV inh -66*, Pf growth 96h inactive, HCV inh 10µM* and Pf growth 48h inconclusive.
`COCCNC(=O)c1cc(-c2cccnc2)nc2ccc(Br)cc12` gave HCMV inh -8, Pf growth 96h 22% and HCV inh -19%.
For COc1ccc(C(=O)Nc2ccc(C(=O)N3CCCCC3)cc2)cc1OC the results were HCMV inh 22, Pf growth 96h 17%, HCV inh -8% and Pf growth 48h 30%.
`COc1cc2c(cc1OC)C(C(=O)Nc1cc(OC)c(OC)c(OC)c1)C(c1cccnc1)N(C)C2=O` (stereo unspecified) gave HCMV inh -5, Pf growth 96h inconclusive, HCV inh 7% and Pf growth 48h inconclusive.
For CC(C)(CNC(=O)c1ccc([N+](=O)[O-])c(Cl)c1)CNC(=O)c1ccc([N+](=O)[O-])c(Cl)c1 the results were HCMV inh -97*, Pf growth 96h inconclusive, HCV inh inconclusive and Pf growth 48h inconclusive.
O=[N+]([O-])c1cc2c(cc1/C=N\NS(=O)(=O)c1ccccc1)OCO2 was read as HCMV inh -84*, Pf growth 96h 10%, HCV inh 8% and Pf growth 48h 5%.
CC(=O)Nc1ccc(OC(=O)c2cc3cc(Br)ccc3oc2=O)cc1 was read as HCMV inh -1, Pf growth 96h 4.1µM*, HCV inh 11% and Pf growth 48h 4%.
`O=[N+]([O-])c1ccc(Cl)c(S(=O)(=O)n2ccnc2)c1` gave HCMV inh 16, Pf growth 96h -5%, HCV inh 4% and Pf growth 48h 2.9µM*.
CCc1ccc(C2=C(C)C(N3CCC(C(=O)Nc4ccc(F)cc4)CC3)=NS2(=O)=O)cc1 was read as HCMV inh -33.
For COc1cccc(NC(=O)CCN2CCN(CCO)CC2)c1 the results were HCMV inh 0.
For CN(C)c1ccc(-c2nc3cnccn3c2Nc2cccc(C(F)(F)F)c2)cc1 the results were HCMV inh 18.
For CN1CCc2c(OCc3ccc(F)cc3)cccc2C1=O the results were HCMV inh 51, Pf growth 96h inconclusive, HCV inh inconclusive and Pf growth 48h -3%.
Cc1ccc(S(=O)(=O)N2CCC(C(=O)NCc3ccccc3Cl)CC2)cc1 was read as HCMV inh 46, Pf growth 96h 10µM* and HCV inh -24%.
Screening Cn1c(CCN2CCN(c3ccccn3)CC2)nc2cc(NC(=O)COc3ccccc3)ccc21 returned HCMV inh inconclusive, Pf growth 96h inconclusive, HCV inh 4µM* and Pf growth 48h inconclusive.
For O=C(NC1CCCCCC1)c1cccs1 the results were HCMV inh 58, Pf growth 96h -16%, HCV inh 10% and Pf growth 48h inconclusive.
Screening COc1ccccc1CNC(=O)c1cc2cccc3c2n1CC(C)S3 (stereo unspecified) returned HCMV inh 0.
`Cc1ccccc1NC(=S)NC(=O)c1cncc(Br)c1` gave HCMV inh -11, Pf growth 96h 14%, HCV inh -5% and Pf growth 48h 3%.
Screening Cc1ccc(C)c(CN2CCC(n3nnc4cc(F)ccc43)CC2)c1 returned HCMV inh -31, Pf growth 96h 13µM*, HCV inh -8% and Pf growth 48h 8.3µM*.
For Cc1ccc(NC(=O)c2c(C)nn(-c3ccccc3)c2Cl)cc1 the results were HCMV inh 24, Pf growth 96h inconclusive, HCV inh -23% and Pf growth 48h 11%.
COC(=O)c1cccc(NC2=NS(=O)(=O)c3ccccc32)c1 was read as HCMV inh 3.
Screening CCc1cccc(C)c1NC(=O)c1cn2c3c(ccc(Cl)c3c1=O)OC(C)C2 (stereo unspecified) returned HCMV inh -7.
Screening CCn1c(Cc2ccccc2)nnc1SCC(=O)c1c(N)n(C2CC2)c(=O)[nH]c1=O returned HCMV inh 0, Pf growth 96h 9.3µM*, HCV inh -14% and Pf growth 48h inconclusive.
For O=C(Nc1nnc(-c2ccco2)o1)c1ccc(S(=O)(=O)N2CCCC2)cc1 the results were HCMV inh -36, Pf growth 96h inconclusive, HCV inh 2% and Pf growth 48h 12µM*.
Cc1ccc(NC(=O)CSc2ccc(-c3sc(-c4ccccc4)nc3C)nn2)cc1F was read as HCMV inh 6.

Source: PubChem BioAssay
